Bioassay records from PubChem BioAssay.
This is a sample that favours compounds with a hit; in the whole collection about 7.9% have one here.
MARV entry inh: blocks Marburg virus binding to or entry into cells; Marburg virus pseudotyped entry inhibition, cell reporter; Potency, µM (titrated, usually from 37.8 µM), usual class: inhibitors; actives 1.8% (n = 300,000); calls by dose curve; tested in HEK293 cells
Lassa entry inh: blocks Lassa virus binding to or entry into cells. Potency, µM (top dose mostly 37.9 µM), usual class: inhibitors. Lassa virus pseudotype entry inhibition, cell reporter. actives 1.2% (n = 300,000); calls by dose curve; tested in HEK293 cells; also: nearly all actives have a fitted effect of over 50% in size
HCV inhibitor: HCV inhibition | Huh7.5.1 HCVcc-Cre infection, luciferase reporter, 44 h | Potency, µM (top dose mostly 41.8 µM), actives largely listed as inhibitors | actives 3.4% (n = 340,000) | AID 651820; active = well fitted inhibition curve with a large enough effect; inconclusive = small, poorly fitted or top-dose-only effect, or another doubt; inactive = no such curve, though single readings can be large or run the other way
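Infectious HCV cell culture screen: compound-treated cells (1,000/well, pre-plated 4 h) are infected with HCVcc-Cre at roughly 0.5 moi and grown 44 h. Infection is quantified by luciferase signal after 15 min substrate incubation at room temperature.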
HCMV inh: blocks human cytomegalovirus replication | activity change, negative = inhibition, % at 57.5 µM | actives 4.5% (n = 410,000) | HFF cells, HCMV-luciferase reporter, 72 h; hits give low values; in the data active = activity change below about -60%; inconclusive = no clear call, values can overlap the other calls; inactive = above about -39%
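Inhibition of viral replication was scored as loss of reporter luminescence in HFFs infected with HCMV-luciferase (MOI 1 PFU/cell) for 72 h; compounds tested at 2 doses, normalized to buffer and Salinomycin controls.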
FMDV antiviral: antivirals against foot and mouth disease virus. FMDV antiviral cell-based qHTS. Potency, µM (series often up to 57.9 µM), usual class: inhibitors. actives 1.2% (n = 410,000); calls by dose curve; tested in HEK293T cells; also: read-out not given here; nearly all actives have a fitted effect of over 45% in size
Each line names hits and unclear results; the compound was inactive in the other large screens.

O=C(/C=C/c1ccccc1)NC(NC(=S)Nc1cccc(O)c1)C(Cl)(Cl)Cl (stereo not given)	MARV entry inh inconclusive, Lassa entry inh inconclusive, HCV inhibitor inconclusive, FMDV antiviral inconclusive
O=C(NN=C1C[C@@H](O)[C@H](O)[C@H]2[C@@H]3C(=O)N(C4CCCCC4)C(=O)[C@@H]3CC[C@@H]12)OCc1ccccc1	none (no result: Lassa entry inh, HCV inhibitor, HCMV inh, FMDV antiviral)
Cc1ccc(NC(=O)c2ccc(OCc3c(C)noc3C)cc2)nc1	HCV inhibitor 11µM, HCMV inh inconclusive, FMDV antiviral inconclusive (no result: MARV entry inh, Lassa entry inh)
COc1ccccc1NS(=O)(=O)c1cc(C)ccc1C	MARV entry inh 10µM
CCn1c(=NC(=O)c2ccc(S(=O)(=O)N3CCOCC3)cc2)sc2cccc(OC)c21	MARV entry inh inconclusive, Lassa entry inh inconclusive, HCV inhibitor 10µM, FMDV antiviral inconclusive
CCN(CC)C(=O)c1ccc(-c2nnc(Nc3ccc(C(=O)NC)cc3)c3ccccc23)cc1	FMDV antiviral inconclusive (no result: MARV entry inh, Lassa entry inh)
CCN(Cc1ccncc1)Cc1nc(CC2CC2)no1	Lassa entry inh inconclusive, HCMV inh -60
Nc1cc(S(=O)(=O)N2CCOCC2)ccc1Oc1cccc(Br)c1	MARV entry inh inconclusive, Lassa entry inh inconclusive, HCV inhibitor 5µM, HCMV inh -77, FMDV antiviral inconclusive
CSc1ccc(C(=O)C2CCCN(C(=O)c3nn(C)c(=O)c4ccccc34)C2)cc1 (stereo not given)	MARV entry inh inconclusive, Lassa entry inh inconclusive, HCV inhibitor 12.6µM, FMDV antiviral inconclusive
COc1cccc(-n2c(SCC(=O)Nc3c(C)cc(C)cc3C)nc3c([nH]c4ccccc43)c2=O)c1	Lassa entry inh inconclusive, HCMV inh -80.3 (no result: MARV entry inh, HCV inhibitor)
COC(=O)Nc1ccc(S(=O)(=O)N2CCCCC2)cc1	none
O=[N+]([O-])c1cc(C(F)(F)F)ccc1Cl	HCV inhibitor inconclusive, HCMV inh -69.2 (no result: MARV entry inh, Lassa entry inh)
O=C(N/N=C/c1ccccc1C(=O)O)c1ccccc1Br	none
COc1cccc(-n2ccnc2SCC(=O)Nc2ccc(Cl)c(Cl)c2)c1	HCMV inh -61.1 (no result: MARV entry inh, HCV inhibitor)
COc1ccc(-c2cc(C(=O)NNC(=O)c3csc(N4CCOCC4)n3)c3ccccc3n2)cc1OC	MARV entry inh inconclusive, HCV inhibitor 10µM
COc1ccc(Cl)cc1S(=O)(=O)N1CCN(Cc2cccc(F)c2)CC1	none (no result: MARV entry inh, HCV inhibitor)
CCn1cc(C2=NOC(C(=O)Nc3c(C)nn(Cc4ccc(F)cc4)c3C)C2)c(C)n1 (stereo not given)	HCV inhibitor inconclusive, FMDV antiviral inconclusive (no result: Lassa entry inh)
Cc1ccc(C(=O)N/C(=C\c2ccc(Br)cc2)c2nc(=S)[nH][nH]2)cc1	Lassa entry inh inconclusive, HCMV inh -70.8 (no result: FMDV antiviral)
CCN1CC2=C(OC(N)=C(C#N)C2c2cccs2)/C(=C\c2cccs2)C1 (stereo not given)	MARV entry inh inconclusive, HCV inhibitor 14µM (no result: FMDV antiviral)
COc1ccc2c(c1)c(C(C)=O)c(C)n2-c1ccc(C(C)=O)cc1	HCMV inh -74
O=C(c1ccc(Cl)c(S(=O)(=O)N2CCCCC2)c1)N1CCN(Cc2ccccc2)CC1	Lassa entry inh inconclusive, HCV inhibitor inconclusive, HCMV inh -61
COc1ccc(S(=O)(=O)N2C[C@@H](O)COC[C@@H]3O[C@H](CC(=O)NCCCN4CCOCC4)CC[C@H]32)cc1	HCMV inh -74 (no result: MARV entry inh, Lassa entry inh, HCV inhibitor)
Cc1ccc(Nc2nc(-c3sc(C)nc3C)cs2)cc1	HCV inhibitor 5.6µM, HCMV inh inconclusive (no result: MARV entry inh, Lassa entry inh)
CC(Oc1cccc(F)c1)C(=O)Nc1ccc(N2CCOCC2)cc1 (stereo not given)	none (no result: MARV entry inh, Lassa entry inh)
O=C(OCc1ccccc1C(F)(F)F)c1cc([N+](=O)[O-])ccc1N1CCOCC1	MARV entry inh inconclusive, Lassa entry inh inconclusive, HCV inhibitor inconclusive
O=C(CN(c1cccc(Br)c1)S(=O)(=O)c1ccccc1)N/N=C/c1cc([N+](=O)[O-])ccc1O	MARV entry inh inconclusive, Lassa entry inh inconclusive, HCV inhibitor inconclusive, HCMV inh -93.6, FMDV antiviral inconclusive
Cc1cc2n(n1)C(c1ccc3c(c1)OCO3)Nc1ccccc1-2 (stereo not given)	HCV inhibitor inconclusive
COc1ccc(/C=N/NC(=O)c2ccc3c(c2)OCCO3)cc1[N+](=O)[O-]	none
CC(=O)c1ccc(Nc2nc(-c3sc(C)nc3C)cs2)cc1	FMDV antiviral 25µM (no result: MARV entry inh, Lassa entry inh, HCV inhibitor)
CCOC(=O)c1cc2c(=O)n3ccccc3nc2n(Cc2ccco2)c1=NC(=O)c1cccc(F)c1	none (no result: HCV inhibitor)
O=C(CS(=O)c1ccc(C(F)(F)F)cc1[N+](=O)[O-])Oc1ccccc1 (stereo not given)	MARV entry inh inconclusive, Lassa entry inh inconclusive, HCV inhibitor inconclusive, HCMV inh inconclusive, FMDV antiviral 28.2µM
COc1cccc(/C=N/N2CCN(c3ccc(Cl)cc3)CC2)c1OC	HCV inhibitor inconclusive, HCMV inh -69, FMDV antiviral inconclusive (no result: MARV entry inh, Lassa entry inh)
O=c1c(Cc2c(F)cccc2Cl)c(O)ccn1C1CCCCCC1	none (no result: MARV entry inh, Lassa entry inh)
Cc1ccc(N(CC(=O)NCc2ccco2)S(=O)(=O)c2ccccc2)cc1	none
CSCCC(NC(=O)c1ccccc1Cl)C(=O)N1CCN(C(C)=O)CC1 (stereo not given)	none
Cc1cc(C)cc(Nc2nc(-c3ccc(S(=O)(=O)N4CCCC4)cc3)cs2)c1	MARV entry inh inconclusive, Lassa entry inh inconclusive, HCV inhibitor 10µM, HCMV inh -77.1, FMDV antiviral inconclusive
NC(=O)CCn1c(C(=O)c2ccc(Cl)cc2)c2ccccc2[n+]1[O-]	HCMV inh -88 (no result: MARV entry inh, Lassa entry inh)
CCN1CCN(CCCNC(=O)c2ccc(/C=C3/Sc4ccccc4N(Cc4ccccc4F)C3=O)cc2)CC1	HCV inhibitor 11µM, HCMV inh inconclusive (no result: MARV entry inh, Lassa entry inh)
COc1ccc(N2CCN(c3ncnc4c3[nH]c3ccccc34)CC2)cc1	MARV entry inh inconclusive, Lassa entry inh inconclusive, HCV inhibitor 5.62µM, HCMV inh -91.7, FMDV antiviral 3.98µM
O=C(/C=C/c1cccc([N+](=O)[O-])c1)N1CCOCC1	MARV entry inh inconclusive
C/C(CC(=O)Nc1ccc(C)c(Cl)c1)=N\NC(=O)c1ccccn1	none
Cc1ccc(OCC(=O)Nc2nonc2-c2ccc(Br)cc2)cc1C	none (no result: HCV inhibitor)
CSC1SCC2C(=O)N(C)C(C(C)C)C(=O)OCC(NC(=O)c3cnc4ccccc4n3)C(=O)NC(C)C(=O)N(C)C1C(=O)N(C)C(C(C)C)C(=O)OCC(NC(=O)c1cnc3ccccc3n1)C(=O)NC(C)C(=O)N2C (stereo not given)	MARV entry inh inconclusive, Lassa entry inh inconclusive, HCV inhibitor inconclusive, HCMV inh -99
COc1ccc2cnoc(=O)c2c1OC	none (no result: MARV entry inh, Lassa entry inh, HCV inhibitor, HCMV inh)
Cc1ccc(N=Cc2c(O)ccc3ccccc23)cc1F	none
COCC(=O)Nc1sc2c(c1C(=O)OC)CCC(C)C2 (stereo not given)	HCV inhibitor 7.08µM
CCc1ccc(NC(=O)CSc2nc3c([nH]c4ccccc43)c(=O)n2-c2ccc(C)cc2)cc1	Lassa entry inh inconclusive, HCMV inh -96.0 (no result: MARV entry inh, HCV inhibitor)
Cc1nnc(NC(=O)c2cc(S(=O)(=O)N3CCCCC3)ccc2Cl)s1	HCV inhibitor 11.2µM
CCc1ccc(S(=O)(=O)c2c(C(=O)c3ccccc3)cnc3ccc(CC)cc23)cc1	MARV entry inh inconclusive, HCMV inh -77.2 (no result: Lassa entry inh, HCV inhibitor)
CN(C)CCNc1ncnc2c1sc1nc(N3CCCC3)c3c(c12)CC(C)(C)OC3	MARV entry inh 7.9µM, Lassa entry inh inconclusive, HCV inhibitor 13µM, HCMV inh inconclusive, FMDV antiviral inconclusive
